# Laboratory results as given in PubChem BioAssay (Tox21).
# Records with an inconclusive call do not appear. A call without a number means that no potency is given here. Calls of active or inactive are those of the source. Unless noted, calls follow the shape of the dose curve; as a rule, active = well fitted curve in the direction sought with a large enough effect in the repeat runs; inconclusive = weak or mixed curves; inactive = no such curve, though single readings can be large; an effect the other way counts as inactive or inconclusive.
# Key:
# [1] = qHTS assay to identify small molecule antagonists of the thyroid receptor (TR) signaling pathway - cell viability counter screen (AID 743064); also: nearly all actives have a fitted effect of over 50% in size; also: potency is read from the fitted curve at half-maximal effect
# Outline: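 Same-well viability check: GH3.TRE-Luc cells stimulated with 1 nM T3 alongside test compound for 23.5 h, followed by CellTiter-Fluor fluorescence.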
# [2] = qHTS assay to identify small molecule antagonists of the thyroid receptor (TR) signaling pathway (AID 743065); also: nearly all actives have a fitted effect of over 55% in size; also: potency is read from the fitted curve at half-maximal effect
# Outline: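 GH3.TRE-Luc rat pituitary cells carrying two TR response elements driving luciferase were plated for 4 h, given compound plus 1 nM T3 (final), and incubated 23.5 h at 37 C. ONE-Glo luminescence measured reporter inhibition; CellTiter-Fluor fluorescence tracked cytotoxicity.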
# [3] = test system: thyroid hormone receptor (rat, GH3 cells); experiment: qHTS assay to identify small molecule agonists of the thyroid receptor (TR) signaling pathway (AID 743066; calls by dose curve)
# [4] = qHTS assay to identify small molecule antagonists of the estrogen receptor alpha (ER-alpha) signaling pathway - cell viability counter screen (AID 743074; calls by dose curve; also: nearly all actives have a fitted effect of over 45% in size)
# [5] = qHTS assay to identify small molecule antagonists of the estrogen receptor alpha (ER-alpha) signaling pathway using the BG1 cell line - cell viability counter screen (AID 743081);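 also: compound given together with 17beta-estradiol as the ER stimulus; nearly all actives have a fitted effect of over 45% in size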; also: potency is read from the fitted curve at half-maximal effect
# Aromatase (Homo sapiens) = Aromatase (Homo sapiens) (UniProt P11511); experiment: qHTS assay to identify aromatase inhibitors (AID 743083); also: nearly all actives have a fitted effect of over 55% in size; also: potency is read from the fitted curve at half-maximal effect
# [6] = target: Estrogen receptor (Homo sapiens) (UniProt P03372); experiment: qHTS assay to identify small molecule antagonists of the estrogen receptor alpha (ER-alpha) signaling pathway (AID 743069; active = well fitted curve in the direction sought with a large enough effect in the signal ratio in the repeat runs, not every such curve was filed as active; the % refers to the signal ratio; also: potency is read from the fitted curve at half-maximal effect)
# Outline: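 Screening used a UAS-driven beta-lactamase reporter integrated into HEK293 cells expressing ER-alpha, stimulated with 17beta-estradiol alongside test compounds over 18 hr at 37C; signal came from LiveBLAzer B/G FRET fluorescence.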
# [7] = target: Estrogen receptor (Homo sapiens) (UniProt P03372); experiment: qHTS assay to identify small molecule agonists of the estrogen receptor alpha (ER-alpha) signaling pathway (AID 743075; calls by dose curve)
# [8] = qHTS assay to identify small molecule antagonists of the estrogen receptor alpha (ER-alpha) signaling pathway using the BG1 cell line (AID 743080; calls by dose curve;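 also: BG1 cells stimulated with 17beta-estradiol alongside compound; nearly all actives have a fitted effect of over 25% in size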; also: potency is read from the fitted curve at half-maximal effect)
# Outline: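 Readout is ONE-Glo luminescence, taken 30 min at room temperature after reagent addition, preceded by a CellTiter-Fluor viability read; BG1-Luc-4E2 cells had received compound and 17beta-estradiol for 21.5 h at 37 C.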
# [9] = target: Estrogen receptor (Homo sapiens) (UniProt P03372); experiment: qHTS assay to identify small molecule agonists of the estrogen receptor alpha (ER-alpha) signaling pathway using the BG1 cell line (AID 743079); details: BG1Luc4E2 cells, ERE-luciferase agonist, 22 h; activation: at 70.3 µM (top of the series); also: nearly all actives have a fitted effect of over 20% in size
# Chain of Estrogen receptor (Homo sapiens) (P03372 whole entry, looked up): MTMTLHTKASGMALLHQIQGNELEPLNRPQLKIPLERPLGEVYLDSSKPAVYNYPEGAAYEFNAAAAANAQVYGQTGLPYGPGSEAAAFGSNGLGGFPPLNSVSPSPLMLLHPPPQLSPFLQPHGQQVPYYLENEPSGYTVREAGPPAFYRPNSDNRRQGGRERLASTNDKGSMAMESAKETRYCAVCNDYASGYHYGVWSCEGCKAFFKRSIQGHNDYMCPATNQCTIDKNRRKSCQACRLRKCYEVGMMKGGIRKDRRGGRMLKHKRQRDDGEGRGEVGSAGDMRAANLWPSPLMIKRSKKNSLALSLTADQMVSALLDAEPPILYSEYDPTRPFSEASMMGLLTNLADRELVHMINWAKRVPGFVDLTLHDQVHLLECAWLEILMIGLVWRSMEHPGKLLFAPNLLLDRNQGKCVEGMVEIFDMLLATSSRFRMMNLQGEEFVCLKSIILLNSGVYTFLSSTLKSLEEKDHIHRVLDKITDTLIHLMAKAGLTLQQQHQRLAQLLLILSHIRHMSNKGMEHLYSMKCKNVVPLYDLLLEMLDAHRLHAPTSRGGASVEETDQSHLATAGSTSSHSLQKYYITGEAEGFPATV
# Chain of Aromatase (Homo sapiens) (P11511 whole entry, looked up): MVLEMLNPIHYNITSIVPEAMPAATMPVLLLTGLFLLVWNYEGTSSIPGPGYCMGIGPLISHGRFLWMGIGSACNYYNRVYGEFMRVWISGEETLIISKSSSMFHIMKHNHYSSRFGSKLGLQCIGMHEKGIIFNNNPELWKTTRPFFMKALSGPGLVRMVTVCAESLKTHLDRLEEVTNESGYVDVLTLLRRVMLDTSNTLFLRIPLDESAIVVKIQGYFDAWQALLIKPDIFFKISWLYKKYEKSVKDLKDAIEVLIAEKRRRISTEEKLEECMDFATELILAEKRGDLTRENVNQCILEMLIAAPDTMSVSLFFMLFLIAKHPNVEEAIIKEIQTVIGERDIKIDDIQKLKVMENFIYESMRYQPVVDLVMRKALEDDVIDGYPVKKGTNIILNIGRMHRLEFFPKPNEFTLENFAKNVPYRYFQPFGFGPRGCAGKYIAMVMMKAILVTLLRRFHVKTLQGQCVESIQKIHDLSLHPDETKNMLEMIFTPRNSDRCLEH
Structure (SMILES),Potency [1],Potency [2],Potency [3],Potency [4],Potency [5],Potency (Aromatase (Homo sapiens)),Potency [6],Potency [7],Potency [8],Potency [9]
CN[C@@H]1[C@@H](O)[C@@H](O[C@@H]2[C@@H](O)[C@H](OC3OC(CN)=CCC3N)[C@@H](N)C[C@H]2N)OC[C@]1(C)O (some centres undefined),inactive,inactive,inactive,inactive,inactive,inactive,–,–,–,–
CC(=O)Nc1ccc(NC(=S)NC(=O)c2ccc(C(C)(C)C)cc2)cc1,8.41 µM (active),2.66 µM (active),inactive,inactive,inactive,inactive,–,–,–,–
[O]=[Bi][O][Bi]=[O],inactive,inactive,inactive,inactive,inactive,inactive,–,–,–,–
Cc1ncc(C[n+]2csc(CCOP(=O)(O)OP(=O)(O)O)c2C)c(N)n1,inactive,inactive,inactive,inactive,inactive,inactive,–,–,–,–
C[C@@H](O)[C@H]1C(=O)N2C(C(=O)[O-])=C(SC3Cn4cnc[n+]4C3)[C@H](C)[C@H]12 (some centres undefined),inactive,inactive,inactive,inactive,inactive,inactive,–,–,–,–
CCN(CC)CCC(=O)N1c2ccccc2Sc2ccc(C(F)(F)F)cc21,13.3 µM (active),26.6 µM (active),–,inactive,inactive,inactive,inactive,inactive,inactive,–
CS(=O)(=O)OCCCNCCCOS(C)(=O)=O,inactive,inactive,inactive,inactive,–,inactive,–,–,–,–
CN1CCN(CCC=C2c3ccccc3Sc3ccc(S(=O)(=O)N(C)C)cc32)CC1,13.3 µM (active),8.41 µM (active),–,–,–,–,inactive,inactive,inactive,inactive
O=C(O)c1c(Cl)c(Cl)c(Cl)c(Cl)c1-c1c2cc(I)c(=O)c(I)c-2oc2c(I)c(O)c(I)cc12,23.7 µM (active),23.7 µM (active),inactive,–,23.7 µM (active),inactive,–,inactive,inactive,–
OC[C@H]1OC([S-])[C@H](O)[C@@H](O)[C@@H]1O.[Au+] (some centres undefined),10.6 µM (active),7.5 µM (active),–,inactive,inactive,inactive,inactive,inactive,inactive,inactive
O=C(O)[C@@H](O)[C@H](O)[C@H](O)[C@@H](O)C(=O)O (tested in a mixture with another compound),inactive,inactive,inactive,–,–,inactive,–,–,–,–
CN1CCN(CCCN2c3ccccc3Sc3ccccc32)CC1,13.3 µM (active),23.7 µM (active),–,inactive,–,–,–,inactive,inactive,inactive
COC(=O)C1=C(C)NC(C)=C(C(=O)O[C@H]2CCN(Cc3ccccc3)C2)[C@H]1c1cccc([N+](=O)[O-])c1,13.3 µM (active),18.8 µM (active),–,inactive,–,inactive,26.8 µM [inhibitor] (active),inactive,inactive,inactive
Clc1cc(Cl)c(OCC#CI)cc1Cl,7.5 µM (active),6.68 µM (active),–,inactive,inactive,16.8 µM (active),inactive,inactive,33.5 µM (active),–
CO[C@H]1C=CO[C@@]2(C)Oc3c(C)c(O)c4c(O)c(c5c(nc6cc(C)ccn65)c4c3C2=O)NC(=O)/C(C)=C\C=C[C@H](C)[C@H](O)[C@@H](C)[C@@H](O)[C@@H](C)[C@H](OC(C)=O)[C@@H]1C,inactive,inactive,inactive,–,inactive,–,–,–,–,–
C#C[C@]1(OC(C)=O)CC[C@H]2[C@@H]3CCC4=CC(=O)CC[C@@H]4[C@H]3CC[C@@]21C,inactive,9.44 µM (active),inactive,–,inactive,–,–,–,–,–
CCN(CC)CCCC(C)Nc1cc(/C=C/c2ccccc2Cl)nc2cc(Cl)ccc12 (centres undefined),26.6 µM (active),29.8 µM (active),–,inactive,–,–,inactive,inactive,inactive,inactive
O=C(O)C1CCCN1 (centres undefined),inactive,inactive,inactive,–,inactive,inactive,–,–,–,–
CC(=O)OC[C@H]1O[C@@H](O[C@H]2[C@H](O)[C@@H](OC(=O)c3ccccc3C(=O)O)[C@H](O)O[C@@H]2COC(C)=O)[C@H](O)[C@@H](OC(=O)c2ccccc2C(=O)O)[C@@H]1O,inactive,inactive,inactive,–,inactive,inactive,–,inactive,inactive,inactive
CCOC(=O)C1=C[C@@H](OC(CC)CC)[C@H](NC(C)=O)[C@@H](N)C1,inactive,inactive,inactive,inactive,–,inactive,–,–,–,–
CCC(c1ccccc1)c1noc(CCN(CC)CC)n1 (centres undefined),inactive,inactive,inactive,–,inactive,inactive,–,–,–,–
CC(C)N1CCN(c2ccc(OC[C@H]3CO[C@](Cn4cncn4)(c4ccc(Cl)cc4Cl)O3)cc2)CC1,6.39 µM (active),4.52 µM (active),–,–,–,–,inactive,inactive,–,inactive
CCN(CC)CCC(=O)N1c2ccccc2Sc2ccc(Cl)cc21,23.7 µM (active),26.6 µM (active),–,inactive,–,inactive,inactive,inactive,inactive,–
NC(=O)c1ccc[n+]([C@@H]2O[C@H](COP(=O)([O-])OP(=O)(O)OC[C@H]3O[C@@H](n4cnc5c(N)ncnc54)[C@H](O)[C@@H]3O)[C@@H](O)[C@H]2O)c1,inactive,inactive,inactive,–,inactive,inactive,–,inactive,inactive,inactive
